Screening results deposited in PubChem BioAssay by National Center for Advancing Translational Sciences (NCATS).
MCF10A rerep – A quantitative high throughput screen for small molecules that induce DNA re-replication in MCF 10a normal breast cells; AID 624296, 2012; actives 2.9% (n = 350,000); MCF 10A DNA re-replication, Hoechst nuclear intensity, 48 h; Potency, µM (highest dose often 46.1 µM), for inactives: at the top dose activity, positive = re-replication, actives largely listed as activators; note: % of control where 0% means no effect; nearly all actives have a fitted effect of over 50% in size
KB-V1 cytotox – qHTS assay for MDR1-selective chemotherapeutics: Primary screen using the drug-selected MDR subline cells KB-V1 | KB-V1 MDR cells viability, CellTiter-Glo, 72 h | Potency, µM (series often up to 46.1 µM), hits mostly cytotoxic | actives 3.4% (n = 400,000) | AID 1347076, 2019; note: % is set by controls: 0 for no effect and ±100 for the full control effect; nearly all actives have a fitted effect of over 60% in size
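qHTS viability screen in drug-selected KB-V1 MDR cells: 72 h compound treatment at 37 degrees C, ATP luminescence end point.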
ELG1 DNA repair – qHTS screen for small molecules that inhibit ELG1-dependent DNA repair in human embryonic kidney (HEK293T) cells expressing luciferase-tagged ELG1. HEK293T ELG1-luciferase reporter, luminescence, 16 h; DNA damage induced by 5-fluorouridine. Potency, µM (titrated, usually from 46.1 µM), for the others: top-dose activity change, negative = inhibition, usual class: inhibitors. actives 2.3% (n = 330,000). AID 504467, 2011; note: % is set by controls: 0 for no effect and ±100 for the full control effect; nearly all actives have a fitted effect of over 55% in size
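In this reporter screen, reduction of luminescence relative to DMSO vehicle indicated activity. Compounds and 5-fluorouridine were added together to 2,000 cells per well, incubated for 16 hr at 37 °C, then developed with ONE-Glo.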
KB-3-1 tox – qHTS assay for MDR1-selective chemotherapeutics: Primary screen using the parental adenocarcinoma cell KB-3-1; KB-3-1 viability, CellTiter-Glo ATP luminescence, 72 h; AID 1347075, 2019; Potency, µM (highest dose often 46.1 µM), hits mostly cytotoxic; actives 1.4% (n = 400,000); note: % is set by controls: 0 for no effect and ±100 for the full control effect; nearly all actives have a fitted effect of over 60% in size
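Cytotoxicity measured as CellTiter-Glo luminescence after 72 h at 37 C. Compound titrations were pinned onto drug-naive KB-3-1 parental adenocarcinoma cells grown in DMEM with 10% FBS, and normalized data fitted to concentration-response curves.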
SW480 rereplic – A quantitative high throughput screen for small molecules that induce DNA re-replication in SW480 colon adenocarcinoma cells; SW480 DNA re-replication, Hoechst DNA content imaging, 48 h; Potency, µM (doses to about 46.1 µM), for inactives: at the highest dose re-replication activation, most hits filed as activators; actives 1.8% (n = 340,000); note: % of control where 0% means no effect; nearly all actives have a fitted effect of over 55% in size
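Per well, 250 cells were exposed to pinned compound for 48 hr. Nuclear DNA was visualised with Hoechst (40 min, 37 C) and total object intensity recorded by fluorescence scanning.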
* marks the source's active call; other numbers are inactive results; i = inactive; ? = inconclusive; / = no result given; [ ] = dose if it differs, or a comment. An excerpt weighted towards active compounds, which were near 8.1% of everything screened. Calls come from the whole dose curve; as a rule, active = well fitted curve in the direction sought with a large enough effect; inconclusive = small, poorly fitted or top-dose-only effect, or another doubt; inactive = no such curve, though single readings can be large; an effect the other way counts as inactive or inconclusive. Potency is the fitted concentration of half-maximal effect.

SMILES | MCF10A rerep | KB-V1 cytotox | ELG1 DNA repair | KB-3-1 tox | SW480 rereplic
Cc1ccc(S(=O)(=O)NNC(=O)c2c(O)c3ccccc3[nH]c2=O)cc1 | 5.8µM* | 2.59µM* | 8.2% | i | ?
O=C1c2c(O)ccc(O)c2C(=O)c2c(NCCNCCO)ccc(NCCNCCO)c21 | -3.5% | 20.6µM* | 11.2µM* | 0.651µM* | -9.1%
COc1ccc(-c2nc3ccccc3c(=O)n2CC(C)C)cc1 | -9.0% | i | -1.2% | i | -1.3%
O=C(c1cnn2c1NC(c1ccco1)CC2C(F)(F)F)N1CCN(c2cccc(Cl)c2)CC1 (stereo unspecified) | 7.31µM* | ? | 10.3µM* | ? | ?
Cc1ccc(-n2c(-c3ccccc3)c[n+]3c2CCc2ccccc2-3)c(C)c1 | 21.8% | i | ? | 4.61µM* | 25.8%
COCCCNC(=S)N1CCN(c2nc(-c3ccccc3)cs2)CC1 | 14.6µM* | i | ? | i | -1.8%
CCOC(=O)C(C)N1C(=O)S/C(=C\c2ccc(-c3ccccc3C(=O)O)o2)C1=O (stereo unspecified) | -7.7% | i | -3.5% | i | ?
CC(=O)c1c(C)oc2ccc(N(C(C)=O)S(=O)(=O)c3cccc([N+](=O)[O-])c3)cc12 | -15.5% | i | ? | i | ?
CCOC(=O)C1(CCCc2ccccc2)CCN(C(=O)CCc2cnccn2)CC1 | -16.2% | i | -17.5% | i | 8.1%
CCOc1ccc(OCC)c(NC(=O)CCn2c(=O)oc3ccccc32)c1 | -2.7% | 8.2µM* | -3.4% | i | -0.5%
CCOC(=O)C1(Cc2ccccc2C(F)(F)F)CCN(C2CCCC2)CC1 | ? | i | 0.5% | i | 10.2%
Cc1ccc(S(=O)(=O)n2nc(-c3ccccc3)nc2NCc2ccccc2Cl)cc1 | / | i | / | i | /
CN(Cc1nc(-c2ccncc2)no1)S(=O)(=O)c1ccc(Cl)cc1 | -6.4% | 14.6µM* | ? | i | -4.9%
CCOC(=O)CN1C(=O)S/C(=C/c2ccc3c(c2)n(C)c(=O)n3C)C1=O | 14.4% | i | ? | i | -6.3%
COc1ccc(/C=N/NC(=O)c2[nH]c3ccc(Cl)cc3c2-c2ccccc2)c(C(=O)O)c1OC | ? | i | 10.8% | i | 12.6%
CCOC(=O)[C@H]1[C@H]2COc3ccc(Br)cc3[C@@H]2N2C(=O)CN(Cc3ccc(Cl)cc3)C(=O)[C@@]12C | ? | i | -22.5% | ? | -1.1%
Cc1cc(C(=O)Nc2c(C)nn(Cc3ccccc3Cl)c2C)no1 | 2.6% | 20.6µM* | -1.3% | i | -2.2%
O=C(O)c1ccc(S(=O)(=O)N(Cc2cccs2)CC2CCCO2)cc1 (stereo unspecified) | 12.6% | i | ? | i | 8.5%
COc1ccccc1N=c1scc(-c2ccc3c(c2)NC(=O)CO3)n1CC1CCCO1 (stereo unspecified) | ? | i | 16.4µM* | i | 4.0%
CC1Cc2ccccc2N1C(=O)Cn1cc(C(F)(F)F)ccc1=O (stereo unspecified) | / | i | / | i | /
Cc1c(C(=O)NN2CCCCC2)nn(-c2ccc(Cl)cc2Cl)c1-c1ccc(Cl)cc1 | 13.3µM* | / | / | / | 4.1%
Cc1ccc(-n2c(C)cc(/C=N/NC(=O)Cn3c4ccccc4c(=O)c4ccccc43)c2C)cc1 | 14.6µM* | i | -19.2% | i | 11.6µM*
C1=Cc2ccccc2/C1=C/c1ccc(/C=C2\C=Cc3ccccc32)cc1 | / | i | / | i | /
COc1ccc(-c2cc([C@H]3[C@H]4C=CC[C@@H](C)[C@@H]4C(=O)N3Cc3ccccc3)ccc2F)cc1 | ? | ? | -7.0% | 16.4µM* | -7.7%[9.22 µM]
CCOc1ccc(C2C(=O)N(C3CCCCC3)CC(=O)N2CC2CCCO2)cc1OC (stereo unspecified) | -1.6% | 18.4µM* | 23.4% | i | 1.1%
SMILES | MCF10A rerep | KB-V1 cytotox | ELG1 DNA repair | KB-3-1 tox | SW480 rereplic
COc1ccccc1/C=C1\C=Cc2ccccc21 | / | i | / | i | /
N#Cc1sc(NCc2cccc(Cl)c2)nc1Cl | ? | ? | ? | i | 20.0%
C=CCOc1ccccc1CN(C(=O)CCl)c1ccc2c(c1)OCO2 | ? | ? | -1.3% | ? | 5.17µM*
COc1cccc(/C=N/Nc2nc(Nc3ccccc3)nc(-n3nc(C)cc3C)n2)c1O | 14.6µM* | ? | 2.59µM* | 5.17µM* | 5.8µM*
Cc1nc2ccc(S(=O)(=O)NCC(=O)NC(C)c3ccccc3)cc2s1 (stereo unspecified) | 0.651µM* | i | 8.8% | i | -20.9%
Oc1ccc(NCc2ccccc2OCc2ccccc2)cc1 | 23.1µM* | i | ? | i | 14.6µM*
CC1(c2nnc(-c3ccc(F)cc3)o2)CC(c2ccccc2)=NO1 (stereo unspecified) | 7.7% | i | 10.2% | i | -21.2%
Cc1sc(C(=O)Nc2ccc3ccccc3c2)cc1CC(=O)O | -2.5% | i | ? | i | 1.4%
O=C1ON=C(c2ccccc2)/C1=C/c1ccc(O)cc1 | 20.5% | i | ? | i | 20.7%
Cc1ccc(NC(=O)c2cccc(OCc3c(C)noc3C)c2)c(C)c1 | 17.7% | ? | -29.2% | ? | 19.7%
O=C(OCCOc1ccccc1Cl)c1ccc(-n2cnnn2)cc1 | 0.1% | i | 16.3% | i | 0.2%
Cc1ccc2cc(C#N)c(NCCNC(=S)NCCCN(C)C)nc2c1C | 20.6µM* | i | ? | i | ?
COc1cc(NC(=O)c2cccs2)c(C(=O)OCC(=O)NC(=O)NCc2ccccc2)cc1OC | 14.6µM* | i | -21.0% | i | 22.5%
COc1cc(C2Nc3ccc4ncccc4c3C3=C2C(=O)CCC3)ccc1O (stereo unspecified) | 16.4µM* | i | ? | 3.26µM* | 20.6µM*
CCCCOc1c(Cl)cc(CNC(C)(C)CO)cc1OCC | -1.1% | i | -1.7% | i | 0.8%
CC(C)CNC(=O)CN1C(=O)NC2(CCc3ccccc32)C1=O (stereo unspecified) | -1.5% | i | 7.6% | i | -9.5%
CCOc1ccc(C2=CC(=O)C[C@H](c3ccc(OC)cc3)C2)cc1 | -1.6% | i | ? | i | -1.1%
COc1ccc(C(CNc2ncnc3sc(C)c(C)c23)N(C)C)cc1 (stereo unspecified) | ? | 10.3µM* | -2.7% | ? | ?
CCCCc1nc(Cl)c(C#N)c2c1CSC(C)(C)C2 | 23.1µM* | i | 10.4% | i | ?
